This is one part of a sample in which hits are shown more often than they occur.
PD-1 reversal: activators reversing PD-1 mediated T-cell inhibition; primary human CD4 T cells, PD-L1 beads, CellTiter-Glo 96 h; activation, % (test concentration not listed); 29,000 tested, under 10 active; AID 2316; call rule not given here;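 also: 0% = median vehicle wells and 100% = positive control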
YB-1 expression: YB-1 expression inhibition | U2OS, qRT-PCR YB-1 vs CDIP delta delta Cp, 16 h; stronger effect = higher value; zero = DMSO, each unit about twofold | delta delta Cp (YB-1 minus CDIP) (no concentration beside the values) | 30,000 tested, 0.37% active | AID 434959;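 active = delta delta Cp rounded down to an integer at or above 3, about 3 SD of DMSO wells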;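 also: higher means less YB-1 transcript or more CDIP transcript relative to DMSO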
U2OS ROS induce: inducers of reactive oxygen species in cancer cells. 46,000 tested, 2% active. U2OS ROS induction, H2DCF-DA fluorescence. ROS induction (% of piperlongumine), % at 10 µM. AID 624156; in the data active = ROS induction above about 79%, passing the limit was not always enough; inconclusive = no clear call, values can overlap the other calls;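 also: 0% = DMSO vehicle median and 100% = reference compound median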
NOMO-1 viab: STK33 inhibitor candidate reducing NOMO-1 cell viability. NOMO-1 AML viability, CellTiter-Glo luminescence, 72 h. inhibition, % (concentration not given with the values). 37,000 tested, 7.5% active. AID 2330; in the data active = inhibition above about 80%; inconclusive = no clear call, values can overlap the other calls
* hit, by the source's call; u = inconclusive; x = not tested or not shown; ! = not active in a repeat.

SMILES | PD-1 reversal | YB-1 expression | U2OS ROS induce | NOMO-1 viab
C[C@H]1CN([C@@H](C)CO)C(=O)Cc2cc(NC(=O)Cc3cn(C)c4ccccc34)ccc2O[C@@H]1CN(C)S(=O)(=O)c1ccc(F)cc1 | 3 | 0.13 | 89* | 0
Cc1nc(SCc2csc(C)n2)c2c3c(sc2n1)CCCC3 | -4 | x | 33 | 10
CN(C)C(=O)Cn1c(=O)oc2ccccc21 | x | x | -11 | x
C[C@@H]1CN([C@H](C)CO)C(=O)c2cc(NC(=O)Cc3ccccc3)ccc2O[C@H]1CN(C)Cc1ccncc1 | 0 | -0.051 | -3 | 11
COc1ccc(S(=O)(=O)Nc2ccc3c(c2)C(=O)N([C@@H](C)CO)C[C@@H](C)[C@H](CN(C)Cc2ccc(C(F)(F)F)cc2)O3)cc1 | 1 | 0.82 | 43 | 113*
C/C=C(/C)C(=O)O[C@@H]1c2cc(OC)c(OC)cc2-c2c(ccc(OC)c2OC)C[C@H]2C(=O)OC[C@H]12 | -2 | 0.43 | 54 | 117*
CCc1ccc(NC(=S)NC(=O)c2cccs2)cc1 | x | x | 5 | x
Cc1cccc(-n2c(N)cc(=O)nc2SCC(=O)N2c3ccccc3Sc3ccccc32)c1 | 0 | x | x | -2
C[C@@H]1CCCCO[C@@H](CN(C)Cc2ccc(Cl)c(Cl)c2)[C@@H](C)CN([C@H](C)CO)C(=O)c2cc(NC(=O)Nc3ccc(F)cc3)ccc2O1 | -2 | 0.025 | 21 | 134*
Cc1nnc(Nc2ccc(OCC(=O)N3CCN(c4ccccc4)CC3)cc2)c2ccccc12 | 2 | x | -4 | 88*
CCNc1nc(NC(C)(C)C)nc(N(C#N)CC(=O)OC)n1 | -1 | x | -45 | 43
C[C@@H]1CN([C@@H](C)CO)C(=O)c2cccc(NC(=O)Nc3ccc4c(c3)OCO4)c2O[C@H]1CN(C)Cc1ccc(C(F)(F)F)cc1 | -6 | 0.18 | 88* | 109*
CC(C)NC(=O)Nc1ccc2c(c1)C(=O)N([C@H](C)CO)C[C@@H](C)[C@H](CN(C)Cc1ccc(-c3ccccc3)cc1)O2 | -2 | -0.53 | 5 | 84*
Cc1[nH]c2ccccc2c1C(=O)CSc1nc2scc(-c3ccco3)c2c(=O)n1-c1ccccc1 | -1 | x | -2 | 22
CCOC(=O)c1c(CC(C)C)csc1NC(=O)c1ccccc1OC(C)=O | x | x | 7 | x
COc1ccc(-c2nc(SCc3cc(Cl)ccc3OC)n[nH]2)cc1 | x | x | x | 30
Cc1ccc(S(=O)(=O)Nc2ccc3c(c2)C(=O)N([C@H](C)CO)C[C@H](C)[C@H](CN(C)C(=O)Nc2ccc(C(F)(F)F)cc2)O3)cc1 | -2 | 0.0076 | 6 | 40
C[C@@H]1CN([C@@H](C)CO)C(=O)c2cccc(NC(=O)C3CCOCC3)c2O[C@@H]1CN(C)Cc1ccc(C(=O)Nc2ccccc2N)cc1 | -2 | -0.25 | 12 | 126*
COc1ccc(Br)cc1C(Nc1ccccn1)c1cc(Cl)c2cccnc2c1O (configuration not stated) | x | x | x | 114*
O=C(CC1Nc2cccc3cccc(c23)NC1=O)Nc1ccc([N+](=O)[O-])cc1 (configuration not stated) | -10 | x | -4 | 124*
Fc1ccc(C=Nc2ccc3ccccc3c2)cc1 | -1 | 0.21 | 17 | 17
COc1ccc([Si](C)(C)[C@H]2[C@H](CCn3cc(CCO)nn3)O[C@@]3(C(=O)N(Cc4ccc(N5CCC5=O)cc4)c4ccccc43)[C@@H]2C)cc1 | x | -0.057 | 80* | x
C[C@@H]1CN([C@H](C)CO)C(=O)c2cc(NC(=O)NC3CCCCC3)ccc2O[C@@H]1CN(C)Cc1ccc2c(c1)OCO2 | 2 | -0.34 | 2 | -12
COC(=O)Nc1nc2ccc(SC(C)C)cc2[nH]1 | x | 0.25 | 7 | 118*
C[C@H]1CN([C@@H](C)CO)C(=O)c2cc(NC(=O)CCCCCC(=O)Nc3ccccc3N)ccc2O[C@H]1CN(C)Cc1ccc(-c2ccccc2)cc1 | -2 | -0.063 | 14 | 109*
SMILES | PD-1 reversal | YB-1 expression | U2OS ROS induce | NOMO-1 viab
C[C@H]1CN([C@@H](C)CO)C(=O)c2cccc(NC(=O)c3nc4ccccc4s3)c2O[C@@H]1CN(C)Cc1ccc(C(F)(F)F)cc1 | x | -0.21 | 25 | 69
CSc1nnc(-c2ccc(Cl)cc2Cl)n1Cc1ccco1 | x | x | 6 | x
COc1ccccc1-n1nnnc1SCC(=O)Nc1ccccc1C | -1 | x | -1 | -6
C[C@@H]1CN([C@@H](C)CO)C(=O)c2cc(NS(=O)(=O)c3ccccc3)ccc2O[C@@H]1CN(C)Cc1ccc(-c2ccccc2)cc1 | x | 0.2 | 33 | 115*
C[C@@H]1CCCCO[C@@H](CN(C)Cc2ccc(C(F)(F)F)cc2)[C@@H](C)CN([C@H](C)CO)C(=O)c2cc(NC(=O)Nc3ccc(F)cc3)ccc2O1 | x | 0.26 | 4 | 42
C[C@@H]1CN([C@@H](C)CO)C(=O)c2cc(NC(=O)Nc3ccc(C(F)(F)F)cc3)ccc2O[C@H]1CN(C)S(=O)(=O)c1ccc(Cl)cc1 | -1 | -0.065 | 16 | 93*
C[C@H]1CN([C@@H](C)CO)C(=O)c2cc(NC(=O)Nc3ccccc3)ccc2O[C@H]1CN(C)CC1CCCCC1 | 2 | -0.2 | 39 | 11
Cn1c(CSCC(=O)Nc2ccccc2)nnc1SCc1ccc(Cl)cc1 | x | x | 1 | x
CCc1ccc2[nH]c(C(=O)NCc3ccccc3)cc2c1 | x | x | -6 | x
C[C@@H]1CCCCO[C@@H](CN(C)CC2CCCCC2)[C@@H](C)CN([C@H](C)CO)C(=O)c2cc(NC(=O)Nc3cccc4ccccc34)ccc2O1 | -11 | -0.33 | 29 | 112*
C=CCNC(=O)[C@@H]1[C@H]2C(=O)O[C@H](c3ccccc3)[C@H](c3ccccc3)N2[C@H](c2ccccc2OCCO)[C@@]12C(=O)N(C(=O)OCCOC)c1ccc(C#Cc3ccc(OC)cc3)cc12 | x | -0.34 | 34 | x
COC(=O)C1=C(C)NC(C)=C(C(=O)OCCN(C)Cc2ccccc2)C1c1cccc([N+](=O)[O-])c1 (configuration not stated) | -10 | 0.1 | u | 142*!
C[C@@H]1CN([C@@H](C)CO)C(=O)c2cc(NC(=O)NC3CCCCC3)ccc2O[C@H]1CN(C)Cc1ccc(-c2ccccc2)cc1 | -1 | -0.2 | 10 | 100*
COc1ccc(C(Nc2cc(C)ccn2)c2ccc3ccc(C)nc3c2O)cc1 (configuration not stated) | x | x | x | 99*
COc1ccc(S(=O)(=O)Nc2ccc3c(c2)C(=O)N([C@@H](C)CO)C[C@@H](C)[C@@H](CN(C)Cc2ccc(-c4ccccc4)cc2)O3)cc1 | -2 | 0.078 | 21 | 91*
C[C@H]1CC[C@@H]2[C@@H](C(=O)c3c(O)c([C@]4(O)CC[C@@H](O)[C@H]5O[C@H]54)c[nH]c3=O)[C@@H](C)C=C[C@H]2C1 | -22 | -0.36 | -4 | 121*
C[C@@H]1CN([C@H](C)CO)C(=O)c2cccc(NC(=O)Nc3ccccc3)c2O[C@H]1CN(C)Cc1ccc(Cl)c(Cl)c1 | -5 | -0.089 | 53 | 106*
COc1ccc(S(=O)(=O)Nc2ccc3c(c2)C(=O)N([C@H](C)CO)C[C@H](C)[C@@H](CN(C)S(C)(=O)=O)O3)cc1 | 1 | 16* | 2 | 11
O=C(Nc1ncnc2oc(-c3ccccc3)c(-c3ccccc3)c12)c1ccccc1 | x | x | 58 | x
COC(=O)CNC(=O)c1cn(-c2ccccc2)nc1-c1ccc([N+](=O)[O-])cc1 | 1 | x | 2 | 3
CCCCCCC[C@@H](O)CC(=O)CCc1ccc(O)c(OC)c1 | 1 | -0.25 | -16 | 41

Source: PubChem BioAssay
